{"source": "the supplement of paper PMC8047044", "note": "Where a name gives a salt, the structure may show the parent alone."}
{"test_system": "Neuro-2a", "test": "neurite formation score, plate-normalized to DMSO control mean 5.04 (score (0-8 scale)); higher = more or longer neurites", "details": "1 µM", "procedure": "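Neuro-2a mouse neuroblastoma cells in PLL-coated 96-well plates were pre-treated for 1 h in DMEM(+) with each kinase inhibitor at 1 µM, then switched to serum-free DMEM(-) with inhibitor to induce neurite outgrowth and fixed about 2-3 h later. Three blinded observers scored neurite formation from 0 (no neurites) to 8 (long neurites on almost all cells).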"}
{"smiles": "CN(C)c1nc2c(Br)c(Br)c(Br)c(Br)c2[nH]1", "neurite formation score": 5.02}
{"smiles": "c1cc(-c2cnn3cc(-c4ccc(OCCN5CCCCC5)cc4)cnc23)ccn1", "note": "[Dorsomorphin 2HCl]", "neurite formation score": 4.96}
{"smiles": "Cc1c(CN2CCN(C(=O)[C@H](C)O)CC2)sc2c(N3CCOCC3)nc(-c3cnc(N)nc3)nc12", "neurite formation score": 4.21}
{"smiles": "O=C(NOCC1CC1)c1ccc(F)c(F)c1Nc1ccc(I)cc1Cl", "neurite formation score": 3.91}
{"smiles": "COc1cc(Nc2ncc(F)c(Nc3ccc4c(n3)NC(=O)C(C)(C)O4)n2)cc(OC)c1OC", "neurite formation score": 5.63}
{"smiles": "Cn1cnc2c(F)c(Nc3ccc(Br)cc3Cl)c(C(=O)NOCCO)cc21", "note": "[AZD6244 (Selumetinib)]", "neurite formation score": 4.24}
{"smiles": "CNC(=O)c1cc(Oc2ccc(NC(=O)Nc3ccc(Cl)c(C(F)(F)F)c3)c(F)c2)ccn1", "note": "[Regorafenib]", "neurite formation score": 5.24}
{"smiles": "Cc1[nH]c(/C=C2\\C(=O)Nc3ccccc32)c(C)c1CCC(=O)O", "note": "[TSU-68 (SU6668,Orantinib)]", "neurite formation score": 4.57}
{"smiles": "COc1cc2/c(=N/c3ccc(Br)cc3F)nc[nH]c2cc1OCC1CCN(C)CC1", "note": "[Vandetanib (ZD6474)]", "neurite formation score": 4.8}
{"smiles": "Cc1cnc(Nc2ccc(F)cc2Cl)nc1-c1c[nH]c(C(=O)N[C@H](CO)c2cccc(Cl)c2)c1", "neurite formation score": 3.69}
{"smiles": "Cc1cc(C(C)Nc2ccccc2)c2nc(N3CCOCC3)cc(=O)n2c1", "note": "(centres undefined)", "neurite formation score": 4.47}
{"smiles": "O=c1cc(N2CCOCC2)oc2c(-c3cccc4c3sc3ccccc34)cccc12", "neurite formation score": 2.9}
{"smiles": "C=CC(=O)Nc1cccc(Oc2nc(Nc3ccc(N4CCN(C)CC4)cc3OC)ncc2Cl)c1", "neurite formation score": 4.24}
{"smiles": "O=C(NCCCNc1nc(Nc2cccc(CN3CCOCC3)c2)ncc1C1CC1)C1CCC1", "neurite formation score": 5.02}
{"smiles": "CCNC(=O)Nc1ccc(-c2nc3c(c(N4CCOC[C@@H]4C)n2)CCN(C2COC2)C3)cc1", "neurite formation score": 4.24}
{"smiles": "CCCCCCCCCCCCCCCc1cccc(O)c1C(=O)O", "note": "[Anacardic acid]", "neurite formation score": 4.02}
{"smiles": "Cc1ccc(Nc2nccc(N(C)c3ccc4c(C)n(C)nc4c3)n2)cc1S(N)(=O)=O", "note": "[Pazopanib Hydrochloride]", "neurite formation score": 3.57}
{"smiles": "Cn1c(=O)c(F)c(Nc2ccc(I)cc2F)c2c(=O)n(C[C@@H](O)CO)cnc21", "neurite formation score": 4.88}
{"smiles": "Cn1c(Nc2ccc(C(F)(F)F)cc2)nc2cc(Oc3ccnc(-c4ncc(C(F)(F)F)[nH]4)c3)ccc21", "neurite formation score": 4.24}
{"smiles": "NC(=O)c1ncn([C@@H]2O[C@H](CO)[C@@H](O)[C@H]2O)c1N", "neurite formation score": 4.57}
{"smiles": "CCn1c2ccccc2c2cc(Nc3ccnc(NCCCN4CCOCC4)n3)ccc21", "neurite formation score": 3.54}
{"smiles": "C[S+]([O-])c1ccc(-c2nc(-c3ccc(F)cc3)c(-c3ccncc3)[nH]2)cc1", "note": "(centres undefined)", "neurite formation score": 4.57}
{"smiles": "COc1ccc(C(=O)Nc2sc3c(c2C(N)=O)CCCC3)cc1OC", "neurite formation score": 4.57}
{"smiles": "COc1cc(-c2cc(-c3cccc(O)c3)cnc2N)cc(OC)c1OC", "neurite formation score": 3.88}
